From PubChem BioAssay
CYP2C9 act = CYP2C9 (human) activation; activation factor at 5 µM; recombinant CYP2C9, luciferin-H conversion, luminescence; stronger effect = higher value; factor 1 = untreated enzyme, 0 = blocked; hit rate 1.4% among 96,000; AID 1024;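 active = activation factor of 2 or more for CYP2C9 at a 5 µM dose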;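 note: 0 = sulfaphenazole-blocked wells and 1 = vehicle-only wells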
CYP2C9 inhib = inhibitors of human CYP2C9; CYP2C9 Supersomes, luciferin-H conversion, luminescence; inhibition, % at 5 µM; hit rate 20% among 96,000; P11712;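 active = blocking of liver enzyme CYP2C9 beyond about 50% at 5 µM, limit read from the data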
CYP2C19 inhib = blocks human cytochrome P450 2C19 | CYP2C19 Supersomes, luciferin-H EGE luminescence, 30 min | inhibition, % at 5 µM | hit rate 21% among 96,000;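 active = CYP2C19 inhibition above a set limit at 5 µM in the primary screen, cut at about 50% in these data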;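 note: plate controls were negative control wells for no effect and 2.5 mM tranylcypromine positive control for full effect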
Target sequence (P33261 whole entry, looked up): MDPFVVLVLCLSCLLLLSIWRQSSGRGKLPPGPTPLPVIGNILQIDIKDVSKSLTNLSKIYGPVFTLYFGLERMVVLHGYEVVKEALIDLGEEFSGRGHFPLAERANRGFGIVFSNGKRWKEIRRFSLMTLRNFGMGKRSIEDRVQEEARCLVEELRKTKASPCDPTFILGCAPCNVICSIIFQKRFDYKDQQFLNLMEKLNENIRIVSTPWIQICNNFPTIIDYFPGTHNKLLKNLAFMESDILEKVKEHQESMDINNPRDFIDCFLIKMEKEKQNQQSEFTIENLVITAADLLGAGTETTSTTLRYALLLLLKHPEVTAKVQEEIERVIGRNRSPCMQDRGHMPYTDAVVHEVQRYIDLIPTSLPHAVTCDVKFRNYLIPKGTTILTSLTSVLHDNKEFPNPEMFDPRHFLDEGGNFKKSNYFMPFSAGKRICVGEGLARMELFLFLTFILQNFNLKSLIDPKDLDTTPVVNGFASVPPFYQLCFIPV
CYP2C19 act = activators of human cytochrome P450 2C19. recombinant CYP2C19, luciferin-H EGE luminescence; stronger effect = higher value; 0 = fully inhibited enzyme, 1 = untreated enzyme. activation factor at 5 µM. AID 1025. 96,000 tested, under 10 active;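 active = activation factor of at least 2 at 5 µM in the primary screen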;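 note: 0 = wells with 2.5 mM tranylcypromine and 1 = vehicle-only wells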
PTK2B oligo ant = Pyk2 (human) oligomerization antagonism. z-score (the deposit names both 25 µM and 10 µM). hit rate 0.83% among 99,000. Q14289. Q293 cells, Pyk2 FERM NanoBiT luminescence; stronger effect = lower value;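 active = Z-score of -3 or lower, scaled per plate to the spread of control and sample wells; inactive = z-score above -3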;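 note: negative z-score means lost luminescence so less FERM oligomerization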
* marks the source's active call; other numbers are inactive results; nt = no result given. Sampled rows, rich in hits. Any-hit rate of the full collection: about 28%.

SMILES	CYP2C9 act	CYP2C9 inhib	CYP2C19 inhib	CYP2C19 act	PTK2B oligo ant
Cc1cc(C)cc(Nc2cc(C)nc3nc(C)nn23)c1	0.9	10.1	-9.4	1.1	nt
Cc1nc(CNS(=O)(=O)c2cc(C)c(C)cc2C)cs1	1.6	-61.7	87.2*	0.1	-0.36
COc1ccc(S(=O)(=O)NCCCN2CCOCC2)c2ccccc12	1.9	-86.1	97.0*	0	0.08
Cc1cc[n+]2c3c(cccc13)CCC2	1	4.7	4.8	1	0.47
Cc1noc(C)c1S(=O)(=O)Nc1ccc(C(=O)NC2CCCCC2)cc1	0.8	18.6	2.6	1	1.02
COc1ccc(CCNC(=O)COc2ccc(S(=O)(=O)N3CCOCC3)cc2)cc1OC	0.5	50.3*	14.9	0.9	-0.15
Cc1ccc(-c2noc(CCC(=O)Nc3ccccc3C)n2)cc1	0.6	37.2	20.3	0.8	-0.1
CS(=O)(=O)N(CC(=O)NCc1ccc2c(c1)OCO2)Cc1ccccc1	0.7	34.3	62.1*	0.4	0.07
COc1ccc(NS(=O)(=O)c2cccc3cccnc23)cc1	nt	nt	nt	nt	-0.48
Cc1c(CN(C)C(=O)c2ccc(Br)o2)cnn1C	nt	nt	nt	nt	0.19
CNc1nn(-c2cccc(Cl)c2)nc1N	0.8	23.0	18.4	0.8	-0.73
Nc1nc(NCc2ccccc2)nc(Nc2cccc(F)c2)c1[N+](=O)[O-]	nt	nt	-6.0	1.1	-0.05
CCC(=O)n1nc(-c2ccco2)nc1SCc1ccccc1	0.4	63.8*	78.4*	0.2	0.58
c1ccc(-c2nc(-c3ccccn3)no2)cc1	nt	nt	nt	nt	-0.15
Cc1ccc(Nc2nc3nonc3[nH]c2=O)cc1C	0.4	58.3*	-9.3	1.1	-1.61
COc1ccc(C(=O)CSc2nc3ccccc3n2CC(=O)NC(C)(C)C)cc1	0.3	72.0*	39.7	0.6	0.27
COc1ccc(-c2nc3c(c(=O)[nH]c(=O)n3Cc3ccccc3)n2C)cc1	1	1.4	-8.6	1.1	-0.91
CCOCCN1CCN(c2c(C)c(C)nc3cc(-c4cc(OC)cc(OC)c4)nn23)CC1	0.5	54.1*	86.6*	0.1	-0.21
CCOC(=O)c1cc(NC(=O)N(CC)CC)c(C)nc1C	0.9	11.2	-1.4	1	0.82
O=C(Cc1ccc(-n2cccc2)cc1)N1CCc2ccccc21	0.9	11.3	58.6*	0.4	0.32
N#Cc1c(NC(=O)CSc2ncc(-c3ccccc3)n2CC2CCCO2)sc2c1CCCC2 (stereo not drawn)	0.3	72.9*	60.1*	0.4	-0.81
COc1ccc(C)cc1NS(=O)(=O)c1cccc2nonc12	0.9	14.9	91.6*	0.1	-0.11
Cc1ccc(C(C)C)c(OCCNC(=S)Nc2cccc3ccccc23)c1	0.2	84.0*	85.1*	0.1	-0.76
COc1ccc(C(=O)C(CN2CCOCC2)c2ccccc2)cc1 (stereo not drawn)	1	-1.2	55.8*	0.4	-1.65
O=c1[nH]cnc2scc(C3COc4ccccc4O3)c12 (stereo not drawn)	0.2	80.2*	87.8*	0.1	0.43
SMILES	CYP2C9 act	CYP2C9 inhib	CYP2C19 inhib	CYP2C19 act	PTK2B oligo ant
COc1ccccc1N1CCN(C(=O)Cn2nc(C(F)(F)F)c3c2CCC3)CC1	1.9	-93.8	48.2	0.5	2.56
Cc1nn(C)cc1C1C2=C(CC(C)(C)CC2=O)OC2=C1C(=O)CC(C)(C)C2	nt	nt	nt	nt	0.74
CC(C)CCNC(=O)C1CCN(S(=O)(=O)c2ccc3c(c2)CCC(=O)N3)CC1	0.4	58.8*	16.2	0.8	nt
CCOc1ccc(C2=C(C=Nc3c(C)n(C)n(-c4ccccc4)c3=O)C(c3ccc(F)cc3)c3ccccc3O2)cc1 (stereo not drawn)	0.4	58.5*	18.4	0.8	-0.87
O=C(Nc1ccc(Br)cc1F)C1CCCN(S(=O)(=O)c2cnc[nH]2)C1 (stereo not drawn)	0.2	78.9*	82.8*	0.2	nt
O=C(CSc1nnc(-c2cccnc2)o1)Nc1ccccn1	1.1	-6.9	-2.1	1	1.11
O=C(Oc1ccc2c3c(c(=O)oc2c1)CCCC3)c1ccco1	2.1*	-114.0	23.7	0.8	1.32
CC1Cc2nc(SCC(=O)Nc3nc4ccccc4s3)n(C)c(=O)c2S1 (stereo not drawn)	0	97.8*	96.8*	0	nt
CCNC(=O)CSc1nc2ccccc2c(=O)n1OC	1.1	-6.8	-24.7	1.2	-0.49
CC(NC(=O)CCCN1C(=O)c2ccccc2C1=O)c1ccc2c(c1)CCCC2 (stereo not drawn)	0.1	89.7*	82.9*	0.2	0.54
Cc1ccc(CCNC(=O)C2CCN(S(=O)(=O)c3ccc4c(c3)CCC(=O)N4)CC2)cc1	0.8	19.2	-19.3	1.2	nt
COc1ccc(OC)c(NC(=O)C2CC(=O)N(c3ccccc3)C2)c1 (stereo not drawn)	0.7	31.0	29.1	0.7	-0.57
CC1(C(=O)OCC(=O)c2c[nH]c3ccccc23)CC1(Cl)Cl (stereo not drawn)	0.1	85.2*	96.8*	0	-2.32
CCOCCCNC(=O)Cn1cc2c(n1)CCCCC2	1	1.2	35.1	0.6	nt
O=C(Nc1ccccc1C(=O)NCc1cccnc1)c1ccco1	0.5	53.6*	78.3*	0.2	0.12
CCCCN1C(=O)C(O)=C(C(C)=O)C1c1ccccc1 (stereo not drawn)	1	3.4	-9.6	1.1	-0.63
COc1ccc(S(=O)(=O)Nc2nnc(C(C)(C)C)s2)cc1	0.7	29.2	-0.4	1	-0.61
COc1ccc(S(=O)(=O)Cc2ccc(C(=O)N3CCN(C(=O)c4ccco4)CC3)o2)cc1	0.2	80.0*	18.2	0.8	nt
Cc1ccc2c(c1)N(CC(=O)N(Cc1ccc3c(c1)OCO3)CC1CCCO1)C(=O)C(C)O2 (stereo not drawn)	0.7	33.0	45.5	0.5	-0.78
CCc1nnc(NC(=O)Cn2nc(-c3ccccc3OC)ccc2=O)s1	0.4	62.9*	-15.9	1.2	-0.1
O=C(CCc1ccccc1)Nc1c(F)c(F)c(F)c(F)c1F	0.8	17.9	26.1	0.7	1.42
O=C1/C(=C/c2cccnc2)Oc2cc(OS(=O)(=O)c3ccc(F)cc3)ccc21	0.2	83.6*	44.8	0.6	-2.74
CNc1nc(NC)nc(-n2c(C(F)(F)F)nc3ccccc32)n1	0.4	63.8*	38.3	0.6	-0.85
c1ccc(COc2cccc(CN3CCN(c4ccccn4)CC3)c2)cc1	0.3	69.6*	44.5	0.6	-0.03
Nc1nc(NCc2ccco2)nn1-c1ccccc1	1	0.2	4.4	1	-0.42
SMILES	CYP2C9 act	CYP2C9 inhib	CYP2C19 inhib	CYP2C19 act	PTK2B oligo ant
CCCc1[nH]nc2c1C1(C(=O)N(C(C)C)c3ccccc31)C(C#N)=C(N)O2 (stereo not drawn)	1.1	-9.2	20.4	0.8	-0.02
COCCn1c(=O)[nH]c2cc(C(=O)NCCN3CCN(c4ccc(OC)cc4)CC3)ccc2c1=O	nt	nt	nt	nt	0.53
O=C(Cc1c(F)c(F)c(F)c(F)c1F)OC12CC3CC(C1)C(=O)C(C3)C2	1	-1.0	71.6*	0.3	-0.28
CCOC(=O)c1c(C)[nH]c(C(=O)COC(=O)CCC(=O)c2ccc3c(c2)OCCO3)c1C	0.6	43.4	6.4	0.9	2.05
CC(NC(=O)C12CC3CC(C1)CC(n1cncn1)(C3)C2)C12CC3CC(CC(C3)C1)C2 (stereo not drawn)	0.3	71.7*	67.9*	0.3	-2.34
O=C1OC(Cc2ccccn2)C(=O)C1=C1SCCS1 (stereo not drawn)	nt	nt	nt	nt	0.18
